Our source for the binding signal values is PMC12820563, “FoxP3 forms a head-to-head dimer in vivo and stabilizes its multimerization on adjacent microsatellites”.

Whole data set: some 16,000 sequences, median “rpm ratio (pull-down/input)” near 0.5, cut for the highest 2% near 5.5. Only a selection was taken, and the highest values are over-represented in it overall.

The test deals with T1, MBP-FoxP3dN (Mus musculus, UniProt Q99JB6 188-423).
T1 sequence: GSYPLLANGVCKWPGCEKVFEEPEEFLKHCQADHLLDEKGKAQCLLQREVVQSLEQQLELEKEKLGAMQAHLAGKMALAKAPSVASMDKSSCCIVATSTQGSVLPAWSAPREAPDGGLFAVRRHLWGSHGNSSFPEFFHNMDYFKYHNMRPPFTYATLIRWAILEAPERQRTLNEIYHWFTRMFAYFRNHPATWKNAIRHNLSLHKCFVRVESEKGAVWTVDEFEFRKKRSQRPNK
Briefly: PD-seq (MBP pull-down with sequencing); 20 mM Tris-HCl pH 7.5, 100 mM NaCl, 1.5 mM MgCl2, 0.4 uM protein, 0.1 uM dsDNA library, 30 min, room temperature, amylose pull-down; high values mean tight binding. Conditions: protein: recombinant; tags: His6-MBP; chain copies: 2; dsDNA, one strand shown. The method in brief:
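The N-terminus-lacking fragment of mouse FoxP3 or FoxP1 carried a His6-MBP tag and was expressed in E. coli. At 0.4 µM it was incubated with 0.1 µM Klenow-filled degenerate double-stranded DNA library for 30 min at room temperature in Tris pH 7.5 buffer with NaCl and MgCl2, and complexes were caught on amylose resin, washed three times, released with proteinase K, PCR-barcoded and Illumina-sequenced. Binding is reads-per-million enrichment of pull-down over input with replicates pooled.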
Consider “GATGATTGTTCTCCCAGCTGATGAATTAATAGAGTCGAGTAAACAAATTTTCCTAATCTTTCTGTTCAAGCGCCATCTAC”, for which the binding signal was 0.294 RPM ratio (pull-down/input). For the sequence “GATGATTGTTCTCCCAGCTGATGAATTGTTTCTTTCGAGTAAACAAATTTTCCTAATCTTTCTGTTCAAGCGCCATCTAC”, the binding signal is 1.93 RPM ratio (pull-down/input). On to “GATGATTGTTCTCCCAGCTGATGAATTTACCGGATCGAGTAAACAAATTTTCCTAATCTTTCTGTTCAAGCGCCATCTAC”, for which the binding signal was 0.251 RPM ratio (pull-down/input). Consider “GATGATTGTTCTCCCAGCTGATGAATTATATGCCTCGAGTAAACAAATTTTCCTAATCTTTCTGTTCAAGCGCCATCTAC”, for which the binding signal is 0.913 RPM ratio (pull-down/input). “GATGATTGTTCTCCCAGCTGATGAATTCTTGAATTCGAGTAAACAAATTTTCCTAATCTTTCTGTTCAAGCGCCATCTAC”: the binding signal was 0.493 RPM ratio (pull-down/input). In the case of “GATGATTGTTCTCCCAGCTGATGAATTCCGAACTTCGAGTAAACAAATTTTCCTAATCTTTCTGTTCAAGCGCCATCTAC”, the binding signal is 0.253 RPM ratio (pull-down/input). Consider “GATGATTGTTCTCCCAGCTGATGAATTGAGACACTCGAGTAAACAAATTTTCCTAATCTTTCTGTTCAAGCGCCATCTAC”, for which the binding signal is 1.41 RPM ratio (pull-down/input).

As for “GATGATTGTTCTCCCAGCTGATGAATTTGCCAACTCGAGTAAACAAATTTTCCTAATCTTTCTGTTCAAGCGCCATCTAC”, the binding signal is 0.47 RPM ratio (pull-down/input).

On to “GATGATTGTTCTCCCAGCTGATGAATTATTTTTGTCGAGTAAACAAATTTTCCTAATCTTTCTGTTCAAGCGCCATCTAC”, for which the binding signal is 0.947 RPM ratio (pull-down/input).

As to “GATGATTGTTCTCCCAGCTGATGAATTCGCATTCTCGAGTAAACAAATTTTCCTAATCTTTCTGTTCAAGCGCCATCTAC”, the binding signal is 4.89 RPM ratio (pull-down/input). For the sequence “GATGATTGTTCTCCCAGCTGATGAATTCACTCAATCGAGTAAACAAATTTTCCTAATCTTTCTGTTCAAGCGCCATCTAC”, the binding signal was 0.294 RPM ratio (pull-down/input). As to “GATGATTGTTCTCCCAGCTGATGAATTCTTTTGGTCGAGTAAACAAATTTTCCTAATCTTTCTGTTCAAGCGCCATCTAC”, the binding signal is 0.31 RPM ratio (pull-down/input).

For the sequence “GATGATTGTTCTCCCAGCTGATGAATTGTGTATTTCGAGTAAACAAATTTTCCTAATCTTTCTGTTCAAGCGCCATCTAC”, the binding signal was 5.82 RPM ratio (pull-down/input). In the case of “GATGATTGTTCTCCCAGCTGATGAATTGTTGCATTCGAGTAAACAAATTTTCCTAATCTTTCTGTTCAAGCGCCATCTAC”, the binding signal was 7.63 RPM ratio (pull-down/input). On to “GATGATTGTTCTCCCAGCTGATGAATTTATATACTCGAGTAAACAAATTTTCCTAATCTTTCTGTTCAAGCGCCATCTAC”, for which the binding signal is 3.39 RPM ratio (pull-down/input).

As to “GATGATTGTTCTCCCAGCTGATGAATTTGGTTGTTCGAGTAAACAAATTTTCCTAATCTTTCTGTTCAAGCGCCATCTAC”, the binding signal was 5.35 RPM ratio (pull-down/input). As for “GATGATTGTTCTCCCAGCTGATGAATTGTGTTGTTCGAGTAAACAAATTTTCCTAATCTTTCTGTTCAAGCGCCATCTAC”, the figure is 8.43 RPM ratio (pull-down/input). With “GATGATTGTTCTCCCAGCTGATGAATTTCTTGCGTCGAGTAAACAAATTTTCCTAATCTTTCTGTTCAAGCGCCATCTAC”, the binding signal was 0.535 RPM ratio (pull-down/input). Consider “GATGATTGTTCTCCCAGCTGATGAATTCGCGCATTCGAGTAAACAAATTTTCCTAATCTTTCTGTTCAAGCGCCATCTAC”, for which the binding signal is 7.06 RPM ratio (pull-down/input).
